Screening data (PubChem)
HP1b binding inh: blocks HP1-beta chromodomain binding to methylated histone tails | hit rate 0.56% among 390,000 | Potency, µM (titrated, usually from 114 µM), for inactives: at the highest dose activity change, negative = inhibition, actives largely listed as inhibitors | AlphaScreen HP1-beta / biotin-H3K9me3 peptide binding | AID 540317; note: nearly all actives have a fitted effect of over 70% in size
Target sequence (P83916 whole entry, looked up): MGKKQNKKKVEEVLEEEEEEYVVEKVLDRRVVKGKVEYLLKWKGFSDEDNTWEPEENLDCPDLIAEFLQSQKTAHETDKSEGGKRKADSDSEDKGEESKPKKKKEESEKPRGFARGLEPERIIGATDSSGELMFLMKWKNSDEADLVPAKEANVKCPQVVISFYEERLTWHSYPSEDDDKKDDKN
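AlphaScreen: HP1-beta (50 nM) preformed 30 min with biotin-H3(1-18)K9me3 peptide (50 nM) in PBS pH 7.4, 0.01% Tween-20. Compound added for 30 min at RT, then streptavidin donor/nickel chelate acceptor beads (10 ug/mL) for 30 min.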
G9a block: G9a (human) methyltransferase inhibition; AID 504332; Potency, µM (top dose mostly 102 µM), inactives show at the top dose activity, negative = inhibition, usual class: inhibitors; hit rate 8.8% among 350,000; G9a H3K9 monomethylation, AlphaScreen, 2 h; Q96KQ7; note: % is set by controls: 0 for no effect and ±100 for the full control effect; nearly all actives have a fitted effect of over 75% in size
Target sequence (Q96KQ7 913-1193 limits assumed): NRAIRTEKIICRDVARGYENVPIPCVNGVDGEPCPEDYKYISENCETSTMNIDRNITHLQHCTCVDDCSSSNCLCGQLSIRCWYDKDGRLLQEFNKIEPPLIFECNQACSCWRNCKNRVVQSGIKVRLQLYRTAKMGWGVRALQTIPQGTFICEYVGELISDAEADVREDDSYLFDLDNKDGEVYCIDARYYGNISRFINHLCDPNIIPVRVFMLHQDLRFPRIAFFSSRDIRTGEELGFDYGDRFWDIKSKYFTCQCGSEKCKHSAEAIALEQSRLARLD
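AlphaScreen detection with an anti-monomethyl H3K9 antibody quantified product after a 2 h room-temperature reaction containing 500 nM biotinylated H3K9 peptide, 20 µM SAM and 20 nM enzyme, which had been preincubated 15 min with compound.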
BAZ2B block: inhibitors of human BAZ2B bromodomain; AlphaScreen BAZ2B-H3K14Ac peptide displacement; Potency, µM (series often up to 114 µM), for inactives: at the top dose activity change, negative = inhibition, hits mostly inhibitors; hit rate 4.4% among 360,000; AID 504333; note: % is set by controls: 0 for no effect and ±100 for the full control effect; nearly all actives have a fitted effect of over 60% in size
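BAZ2B 50 nM plus b-H3(5-23)K14Ac 50 nM, PBS pH 7.4/0.01% Tween-20, 30 min RT; compound added (max 110 uM), 30 min RT; streptavidin donor/Ni-chelate acceptor beads 10 ug/mL final, 20 min dark; AlphaScreen read.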
Sfp inh: Sfp phosphopantetheinyl transferase inhibition | hit rate 3.5% among 310,000 | AID 1490 | Potency, µM, without a hit: largest response in the series, negative = inhibition, hits mostly inhibitors | Biochemical Sfp PPTase activity, qHTS;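 note: the enzyme is Sfp with the accession as filed and its product quenches rhodamine fluorescence; 0% = enzyme reaction without inhibitor and -100% = no enzyme wells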
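Fluorescence-quenching assay with 15 nM Sfp, 5 uM rhodamine-CoA and 12.5 uM BHQ-2-labelled ybbR peptide in pH 7.6 Hepes/MgCl2 buffer. Enzyme was pre-incubated with compound for 15 min at room temperature. Rate was taken from the 30-min fluorescence change (525/598 nm).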
L3MBTL1 block: blocks human L3MBTL1 | Q9Y468 | AID 485360 | hit rate 0.66% among 230,000 | Potency, µM (titrated, usually from 57.1 µM), without a hit: at the top dose activity, negative = inhibition, usual class: inhibitors | AlphaScreen L3MBTL1–H3K9me1 peptide binding; note: % is set by controls: 0 for no effect and ±100 for the full control effect; nearly all actives have a fitted effect of over 60% in size
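AlphaScreen assay: L3MBTL1 (50 nM final) was preincubated 30 min at room temperature with biotinylated H3(1-15)K9me1 peptide (75 nM final), then 30 min with library compounds; streptavidin donor and nickel chelate acceptor beads (10 ug/mL final) added, 30 min dark.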
JMJD2A Tudor: JMJD2A Tudor domain (human) inhibition; O75164; AlphaScreen JMJD2A-Tudor / H3K4me3 peptide binding; Potency, µM (top dose mostly 114 µM), for the others: top-dose activity change, negative = inhibition, hits mostly inhibitors; hit rate 4.4% among 390,000; AID 504339; note: % is set by controls: 0 for no effect and ±100 for the full control effect; nearly all actives have a fitted effect of over 50% in size
Numbers without * were called inactive; ? = inconclusive; . = no result given; [ ] = remark or other dose. Shown are actives, neighbours in structure and some others; about 12% of the full set was active somewhere. Calls come from the whole dose curve; as a rule, active = well fitted curve in the direction sought with a large enough effect; inconclusive = small, poorly fitted or top-dose-only effect, or another doubt; inactive = no such curve, though single readings can be large; an effect the other way counts as inactive or inconclusive. Potency is the fitted concentration of half-maximal effect.

SMILES	HP1b binding inh	G9a block	BAZ2B block	Sfp inh	L3MBTL1 block	JMJD2A Tudor
CC(=O)c1cc(NC(=O)c2ccc(C)cc2)c(=O)oc1/C=C/N(C)C	19%	-40%[12.7 µM]	1%	10%	-6%	-20%
Nc1cc(S(=O)(=O)O)cc([N+](=O)[O-])c1O	35µM*	45µM*	?	79µM*	?	35µM*
COc1ccc(F)c(CN2CCC(N3CCC(C(=O)N4CCOCC4)CC3)CC2)c1	32%	-41%	-14%	20%	2%	-7%
CCCOc1ccc(C2C(C(=O)c3ccc(C)o3)=C(O)C(=O)N2CCN2CCOCC2)cc1OC (stereo not drawn)	15%	?	4%	-22%	-1%	22µM*
CN(C)c1ccc(N=Nc2ccccc2C(=O)OCC(=O)N2CCCCCC2)cc1	18µM*	8.9µM*	13µM*	-10%	?	28µM*
NC(=O)C1CCN(c2nc(-c3ccccc3C(F)(F)F)cs2)CC1	11%	-10%[12.7 µM]	-37%	.	?	79µM*
O=C(CSc1nc2ccc(Nc3nc(N4CCOCC4)nc(N4CCOCC4)n3)cc2s1)N1CCOCC1	21%	6%[59 µM]	0%	24%	7%	-15%
CCOc1ccccc1C(=O)NCC(=O)NCC1CCCCC1	23%	6%	3%	11%	.	-4%
Cc1cc(NC(=O)CSc2nc3c(c(-c4cccnc4)c2C#N)CCC3)no1	22%	18%[59 µM]	79µM*	2%	0%	?
O=C(N/N=C/c1ccncc1)c1cccc(S(=O)(=O)Nc2ccc(Cl)cc2)c1	54%	-33%[59 µM]	20µM*	56µM*	.	-14%[11.4 µM]
CC1CCN(CC2CCN(C(=O)Nc3ccc(Br)cc3F)CC2)CC1	14%	-12%[59 µM]	4%	.	.	-9%
COCCn1nnnc1C(c1cc2ccc(OC)cc2[nH]c1=O)N1CCN(C2CCCCC2)CC1 (stereo not drawn)	5%	8%[59 µM]	-26%	-6%	-3%	-15%
CC1CCCN(S(=O)(=O)c2cc3c4c(c2)CC(=O)N4CCC3)C1 (stereo not drawn)	-8%	14%[59 µM]	-5%	.	.	-11%
CCC(C)NC(=O)/C(=C/c1ccco1)c1ccccc1 (stereo not drawn)	28%	-49%[12.7 µM]	-37%	3.2µM*	-23%	-6%
Fc1ccc(-c2csc(=S)[nH]2)cc1	-25%	?	50µM*	11µM*	-10%[11.4 µM]	22µM*
NC1=NC(=Nc2cccc(S(N)(=O)=O)c2)c2ccccc21	43%	-1%	-2%	0%	8%	-13%
CCCn1c(/C=C/c2ccco2)nc2ccccc21	15%	8.9µM*	9%	35µM*	-71%	-24%
CCC(CC)c1nnc(NC(=O)CS(=O)(=O)c2ccccc2)s1	-38%	10µM*	0%	50µM*	.	-4%
NC(=S)N/N=C1\CC(c2ccc3c(c2)OCCCO3)Oc2ccc(F)cc21 (stereo not drawn)	-22%	.	25µM*	1%	.	?
CCCCn1cnc2c(=S)nc(N)[nH]c21	-13%	6.3µM*	?	14µM*	10%	11µM*
CS(=O)(=O)C1=C(O)C(=O)N(CCCC(=O)O)C1c1ccccc1F (stereo not drawn)	15%	-8%[59 µM]	-3%	2%	-1%	50µM*
CC(=O)c1ccc(S(=O)(=O)N2CCn3cccc3C2c2ccccc2F)cc1 (stereo not drawn)	-3%	?	?	.	.	-32%
COc1ccc(OC)c(NC2c3ccccc3C(=O)N2c2cccnc2)c1 (stereo not drawn)	44%	50µM*	-14%	-30%	-11%	-33%
COc1ccc(CNC(=O)c2ccc3c(c2)CCN3S(=O)(=O)c2ccc(C)cc2)cc1	35%	7%[59 µM]	-18%	.	.	-7%
O=C(/C=C/c1ccc(O)cc1)c1ccccc1O	.	?	.	-43%	.	.
SMILES	HP1b binding inh	G9a block	BAZ2B block	Sfp inh	L3MBTL1 block	JMJD2A Tudor
CC(=NNC(=S)SCc1ccccc1)c1ccccn1	-15%	.	.	.	.	20µM*
COc1ccc2c(=O)cc(-c3ccc(O)cc3)oc2c1	.	.	.	-1%	.	.
Cc1ccc(NC(=S)NC2CCCCC2)cc1S(=O)(=O)N(C)C	-15%	40µM*	-11%	-45%	?	-22%
COc1cccc(Nc2ncnc3sccc23)c1	39%	-8%	13%	-11%	.	-1%
O=C1N/C(=C/c2cccn2-c2ccc(F)cc2)C(=O)N1Cc1ccccc1F	14%	?	-6%	-1%	0%	-10%
CCN1CCC(N(Cc2ccc(F)cc2)C(=O)Nc2cccc(C(F)(F)F)c2)CC1	41%	-3%[59 µM]	0%	.	.	-3%
Cc1ccc(Nc2c(-c3ccsc3)nc3cccc(C)n23)cc1	?	?	?	.	.	50µM*
Cc1ccccc1OCC(=O)NNC(=S)NC(=O)c1ccccc1[N+](=O)[O-]	-5%	-11%[59 µM]	1%	22%	16%	5%
O=Nc1c(-c2cccc([N+](=O)[O-])c2)nc2ncccn12	.	.	-14%	16µM*	60%	.
CC(=O)Nc1ccc2nc(NC(=O)c3cccs3)sc2c1	35%	45µM*	-26%	-6%	.	-10%
COC(=O)c1c(-c2ccc(Cl)cc2)noc1N1CCN(c2cccc(C(F)(F)F)c2)CC1	51%[57 µM]	16%[59 µM]	22%	.	.	18%
CCS(=O)(=O)c1ncc(Cl)c(C(=O)N2CCN(c3ccc(OC)cc3)CC2)n1	8%	?	-16%	.	.	-17%
O=[N+]([O-])c1ccc(Cl)c(S(=O)(=O)/N=C(/Sc2ccc(Br)cc2)c2ccccc2)c1	62%[57 µM]	.	.	.	.	?
COc1ccc2nc(SCCN(C)C)[nH]c2c1	?	?	50µM*	11%	6%	-21%
CCCc1cc(=O)oc2c(CNc3ccc(OCC)cc3)c(O)ccc12	5%	40µM*	?	-2%	.	?
O=C(N/N=C/c1cccc(OCc2ccccc2)c1)c1cccs1	25%	4%	6%	-19%	-5%	18%
Cc1ccc(NC(=S)c2ccc3ccccc3n2)c(C)c1	11µM*	8.9µM*	13µM*	22µM*	.	?
Cc1ccc(-n2c(Cc3cccn3C)nnc2SCC(=O)Nc2ccc3c(c2)OCO3)cc1	?	?	45µM*	-2%	-15%	45µM*
Oc1cc(O)c(CN2CCOCC2)cc1CN1CCOCC1	71µM*	.	.	.	.	79µM*
CC(C)(C)c1cn(-c2ccc(F)cc2)c(=S)[nH]1	23%	1.4µM*	-7%	?	.	25µM*
